For nine molecules, growth inhibition results are on record in PubChem BioAssay (NCI).

Assay [1] can be described thus: NCI Yeast Anticancer Drug Screen. Data for the rad50 strain (AID 155).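 Also: 0% = growth of vehicle-only cultures of the same strain.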 Conditions: S. cerevisiae rad50 strain growth inhibition, hits give high values. The method, boiled down:
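Growth of the mutant yeast was measured after compound exposure and referenced to vehicle-treated cultures.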

The nature of assay [2]: NCI Yeast Anticancer Drug Screen. Data for the mec2-1 strain (AID 157). Conditions: S. cerevisiae mec2-1 strain, hits give high values. The method, boiled down: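 mec2-1 yeast strain, carrying an alteration in DNA damage repair or cell cycle control, was exposed to compounds; growth inhibition was measured relative to vehicle-treated controls.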
Assay [3] can be described thus: NCI Yeast Anticancer Drug Screen. Data for the sgs1 mgt1 strain (AID 161).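 Also: 0% = growth of cultures given vehicle only.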 Conditions: S. cerevisiae sgs1 mgt1 strain, hits give high values. The method, boiled down:
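Percent growth inhibition was derived by comparing compound-exposed mutant yeast with vehicle-exposed cultures. The strain carries alterations in DNA damage repair.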

The nature of assay [4]: NCI Yeast Anticancer Drug Screen. Data for the cln2 rad14 strain (AID 165).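 Also: 0% = growth equal to vehicle treated cultures.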 Conditions: S. cerevisiae cln2 rad14 strain, hits give high values. The method, boiled down:
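Yeast carrying cln2 and rad14 alterations (cell cycle control and DNA damage repair) were exposed to compounds. Growth inhibition was measured against vehicle-treated controls.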

Assay [5] can be described thus: NCI Yeast Anticancer Drug Screen. Data for the bub3 strain (AID 167). Conditions: S. cerevisiae bub3 mutant strain, hits give high values. The method, boiled down: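 Whole-cell yeast assay. The mutant strain was incubated with compounds, and growth inhibition was determined by comparison with vehicle-treated cells.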
Assay [6] is described as follows: NCI Yeast Anticancer Drug Screen. Data for the mlh1 rad18 strain (AID 175). Conditions: S. cerevisiae mlh1 rad18 strain growth inhibition, hits give high values. The method, boiled down: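 Growth inhibition of the yeast strain was measured after compound exposure and expressed relative to vehicle-treated controls. The strain carries defined defects in DNA damage repair.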

Setting [7] is: at 5.0 µM (retest, dose inferred, filed as 0.5).
Where [8] appears, read: at 50.0 µM (retest, dose inferred, filed as 5.0).

The panel holds about 79,000 compounds, 15% with a hit somewhere; the sample as a whole holds those more often. Values without a mark were called inactive. Calls of active or inactive are those of the source. Rule as the data show it: active = growth inhibition above about 70%; inactive = the rest.

For the molecule `CC(C=O)[Se]c1ccccc1` (configuration not stated), the growth inhibition in assay [1] (setting [7]) was -2%; in assay [1] (setting [8]), 57%; in assay [1] (at 50.0 µM), 91.9% (active); in assay [2] (setting [7]) it was 8%; in assay [2] (setting [8]) it was 53%; in assay [2] (at 50.0 µM) it was 77.7% (active). The growth inhibition in assay [3] (setting [7]) was -3%; in assay [3] (setting [8]), 72% (active); in assay [3] (at 50.0 µM), 86.2% (active); in assay [4] (setting [7]), -9%; in assay [4] (setting [8]), 48%; in assay [4] (at 50.0 µM) it was 48.6%. Moreover, the growth inhibition in assay [5] (setting [7]) was 11%; in assay [5] (setting [8]), 67%; in assay [5] (at 50.0 µM), 86.8% (active); in assay [6] (setting [7]), 12%; in assay [6] (setting [8]) it was 73% (active); in assay [6] (at 50.0 µM), 91.5% (active).
For `C/C=C(\C)C(=O)OC1CC(C)(C)CC2C3=CCC4C5(C)CCC(=O)C(C)(C)C5CCC4(C)C3(C)CCC12C(=O)O` (configuration not stated) (tested in a mixture with another compound), the growth inhibition was 1% in assay [1] (setting [7]); 78% (active) in assay [1] (setting [8]); 86% (active) in assay [1] (at 50.0 µM); -9% in assay [2] (setting [7]); 70% (active) in assay [2] (setting [8]); 84.7% (active) in assay [2] (at 50.0 µM). Besides, the growth inhibition in assay [3] (setting [7]) is 5%; in assay [3] (setting [8]), 77% (active); in assay [3] (at 50.0 µM) it was 89.2% (active); in assay [4] (setting [7]), 38%; in assay [4] (setting [8]), 88% (active); in assay [4] (at 50.0 µM) it was 87.9% (active). Besides, the growth inhibition in assay [5] (setting [7]) was 1%; in assay [5] (setting [8]), 82% (active); in assay [5] (at 50.0 µM) it was 86% (active); in assay [6] (setting [7]), 26%; in assay [6] (setting [8]), 82% (active); in assay [6] (at 50.0 µM) it was 84.3% (active).
Regarding `CC(=O)[O-].CC(=O)[O-].O=C(N/N=C/c1cc(Cl)cc(Cl)c1[OH2+])c1ccncc1.[Zn+2]`, the growth inhibition in assay [1] (setting [7]) was 4%; in assay [1] (setting [8]), 9%; in assay [1] (at 50.0 µM) it was 31%; in assay [2] (setting [7]) it was -1%; in assay [2] (setting [8]), 11%; in assay [2] (at 50.0 µM), 48.4%. The growth inhibition in assay [3] (setting [7]) is 7%; in assay [3] (setting [8]) it was 30%; in assay [3] (at 50.0 µM) it was 60.8%; in assay [4] (setting [7]), 0%; in assay [4] (setting [8]) it was -4%; in assay [4] (at 50.0 µM) it was 38%. Also, the growth inhibition in assay [5] (setting [7]) is 1%; in assay [5] (setting [8]), 10%; in assay [5] (at 50.0 µM), 32.6%; in assay [6] (setting [7]) it was 2%; in assay [6] (setting [8]), 11%; in assay [6] (at 50.0 µM) it was 70% (active).
Take `COC(=O)C1ON(c2ccccc2)C2c3ccccc3-c3ccccc3C12` (configuration not stated): the growth inhibition in assay [1] (setting [7]) is 31%; in assay [1] (setting [8]) it was 63%; in assay [1] (at 50.0 µM), 58.2%; in assay [2] (setting [7]), 27%; in assay [2] (setting [8]), 62%; in assay [2] (at 50.0 µM) it was 18.9%. The growth inhibition in assay [3] (setting [7]) was 45%; in assay [3] (setting [8]) it was 76% (active); in assay [3] (at 50.0 µM), 61.3%; in assay [4] (setting [7]), 14%; in assay [4] (setting [8]), 67%; in assay [4] (at 50.0 µM), 50%. The growth inhibition in assay [5] (setting [7]) was 33%; in assay [5] (setting [8]) it was 86% (active); in assay [5] (at 50.0 µM), 67.2%; in assay [6] (setting [7]) it was 42%; in assay [6] (setting [8]), 68%; in assay [6] (at 50.0 µM), 75% (active).
Regarding `N#CCC[CH2][Sn]([Br])([Br])[c]1ccccc1`, the growth inhibition in assay [1] (setting [7]) is 3%; in assay [1] (setting [8]), 72% (active); in assay [1] (at 50.0 µM), 43.9%; in assay [2] (setting [7]) it was 23%; in assay [2] (setting [8]), 22%; in assay [2] (at 50.0 µM), 80.1% (active). Besides, the growth inhibition was 49% in assay [3] (setting [7]); 49% in assay [3] (setting [8]); 6% in assay [3] (at 50.0 µM); 2% in assay [4] (setting [7]); 11% in assay [4] (setting [8]); 34.5% in assay [4] (at 50.0 µM). The growth inhibition in assay [5] (setting [7]) was -6%; in assay [5] (setting [8]) it was 18%; in assay [5] (at 50.0 µM) it was 89.4% (active); in assay [6] (setting [7]), 8%; in assay [6] (setting [8]), 58%; in assay [6] (at 50.0 µM), 36.5%.
Consider `O=C(CCCc1ccccc1)[O][Hg][c]1ccccc1`, for which the growth inhibition in assay [1] (setting [7]) was 99% (active); in assay [1] (setting [8]), 99% (active); in assay [1] (at 50.0 µM) it was 99.7% (active); in assay [2] (setting [7]) it was 100% (active); in assay [2] (setting [8]), 99% (active); in assay [2] (at 50.0 µM), 99.7% (active). Also, the growth inhibition was 98% (active) in assay [3] (setting [7]); 99% (active) in assay [3] (setting [8]); 99.6% (active) in assay [3] (at 50.0 µM); 99% (active) in assay [4] (setting [7]); 99% (active) in assay [4] (setting [8]); 99.2% (active) in assay [4] (at 50.0 µM). For the same molecule, the growth inhibition was 99% (active) in assay [5] (setting [7]); 99% (active) in assay [5] (setting [8]); 99.2% (active) in assay [5] (at 50.0 µM); 99% (active) in assay [6] (setting [7]); 99% (active) in assay [6] (setting [8]); 99% (active) in assay [6] (at 50.0 µM).
Turning to `NCCCN1CCN(CCCN2CC2)CC1`, the growth inhibition is 1% in assay [1] (setting [7]); 84% (active) in assay [1] (setting [8]); 93.9% (active) in assay [1] (at 50.0 µM); 1% in assay [2] (setting [7]); 30% in assay [2] (setting [8]); 58.3% in assay [2] (at 50.0 µM). Further, the growth inhibition in assay [3] (setting [7]) was -1%; in assay [3] (setting [8]), 83% (active); in assay [3] (at 50.0 µM), 85.3% (active); in assay [4] (setting [7]), -1%; in assay [4] (setting [8]), 92% (active); in assay [4] (at 50.0 µM) it was 93.5% (active). Also, the growth inhibition in assay [5] (setting [7]) is 0%; in assay [5] (setting [8]), 80% (active); in assay [5] (at 50.0 µM), 86.5% (active); in assay [6] (setting [7]), -1%; in assay [6] (setting [8]), 71% (active); in assay [6] (at 50.0 µM), 89.8% (active).
`C[C@]12CC[C@H](O)C[C@@H]1CC[C@@H]1[C@@H]2CC[C@]2(C)C(=O)/C(=C/O)C[C@@H]12`: the growth inhibition in assay [1] (setting [7]) is -1%; in assay [1] (setting [8]), 80% (active); in assay [1] (at 50.0 µM), 54.5%; in assay [2] (setting [7]) it was -1%; in assay [2] (setting [8]), 68%; in assay [2] (at 50.0 µM), 97.1% (active). For the same molecule, the growth inhibition is -1% in assay [3] (setting [7]); 67% in assay [3] (setting [8]); 87% (active) in assay [3] (at 50.0 µM); -15% in assay [4] (setting [7]); 30% in assay [4] (setting [8]); 96.5% (active) in assay [4] (at 50.0 µM). For the same molecule, the growth inhibition in assay [5] (setting [7]) is -4%; in assay [5] (setting [8]) it was 84% (active); in assay [5] (at 50.0 µM), 95.7% (active); in assay [6] (setting [7]) it was 0%; in assay [6] (setting [8]), 61%; in assay [6] (at 50.0 µM), 96.5% (active).
For the molecule `C1CN1[PH+](N1CC1)N1CC1.C1CN1[PH+](N1CC1)N1CC1.[I][Pt][I]`, the growth inhibition was 2% in assay [1] (setting [7]); 20% in assay [1] (setting [8]); 66.5% in assay [1] (at 50.0 µM); 0% in assay [2] (setting [7]); 20% in assay [2] (setting [8]); 14.8% in assay [2] (at 50.0 µM). Also, the growth inhibition was 2% in assay [3] (setting [7]); 30% in assay [3] (setting [8]); 59.8% in assay [3] (at 50.0 µM); 1% in assay [4] (setting [7]); 14% in assay [4] (setting [8]); 21.8% in assay [4] (at 50.0 µM). For the same molecule, the growth inhibition was 2% in assay [5] (setting [7]); 21% in assay [5] (setting [8]); 22.7% in assay [5] (at 50.0 µM); 5% in assay [6] (setting [7]); 44% in assay [6] (setting [8]); 73.8% (active) in assay [6] (at 50.0 µM).
